Experimental data reported in PubChem BioAssay (Tox21).
Unmarked numbers belong to inactive results. Entries that show only a call come without a potency. Calls of active or inactive are those of the source. Calls follow the shape of the dose curve; as a rule, active = well fitted curve in the direction sought with a large enough effect in the repeat runs; inconclusive = weak or mixed curves; inactive = flat fitted curve, though single readings scatter.

Experiment: qHTS assay to test for compound auto fluorescence at 460 nm (blue) in HEK293 cells (AID 720678)
Settings: blue autofluorescence 405/460 nm; series mostly up to 91.3 µM
Procedure, shortened: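 HEK293, 2,000 cells/well, 10% dialyzed FBS; attach 4-5 hr 37C; pin compound or DMSO; o/n 37C/5% CO2; fluorescence 405/460 nm; triamterene-equivalent units.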
For O=c1[nH]c2ccccc2n1CCCN1CCC(n2c(=O)[nH]c3cc(Cl)ccc32)CC1, the Potency was “inactive”.
In the case of Fc1ccc(Oc2ccnc3cc(Cl)cc(Cl)c23)cc1, the Potency is reported as “inactive”.
With N#CCCC(Br)(C#N)CBr (stereo unspecified) the Potency was “inactive”.
With O=C(Nc1ccc2[nH]ccc2c1)c1cc2cc(F)ccc2n1Cc1cccc(F)c1 the Potency was “inactive”.
For CC(=O)[O-].[Tl+], the Potency was “inactive”.
For CC(C)C1CCC(Cc2ccc(Cl)cc2)C1(O)Cn1cncn1 (stereo unspecified), the Potency was “inactive”.
For ClC1=C(Cl)[C@]2(Cl)[C@H]3[C@H]([C@H]4C=C[C@H]3C4)[C@@]1(Cl)C2(Cl)Cl, the Potency was “inactive”.
In the case of CC(C)[C@H](C(=O)OC(C#N)c1cccc(Oc2ccccc2)c1)c1ccc(OC(F)F)cc1 (stereo partly specified), the Potency is reported as “inactive”.
In the case of CCCCN(CCCC)C(=S)[S-].CCCCN(CCCC)C(=S)[S-].[Zn+2], the Potency is reported as “inactive”.
With CC1(c2ccc(Oc3ccccc3)cc2)OC(=O)N(Nc2ccccc2)C1=O (stereo unspecified) the Potency was “inactive”.
For [Hg+2].[I-].[I-], the Potency was “inactive”.
With CCOP(=O)(NC(C)C)Oc1ccc(SC)c(C)c1 (stereo unspecified) the Potency was “inactive”.
In the case of C=CC(=O)OCCCCOC(=O)C=C, the Potency is reported as “inactive”.
With C[C@H]1CC[C@@H]2[C@@H](C)[C@H]3[C@H](C[C@H]4[C@@H]5CC=C6CC(O[C@@H]7O[C@H](CO)[C@H](O)[C@H](O[C@@H]8O[C@H](CO)[C@@H](O)[C@H](O)[C@H]8O)[C@H]7O[C@H]7O[C@@H](C)[C@H](O)[C@@H](O)[C@H]7O)CC[C@]6(C)[C@H]5CC[C@]34C)N2C1 (stereo partly specified) the Potency was “inactive”.
In the case of N#C/C=C/C#N, the Potency is reported as “inactive”.
CN(C)C(=S)[S-].CN(C)C(=S)[S-].[Cu+2] gave a fluorescence, % of triamterene of -0.0228% [at 18.6 µM].
For O=C/C(Cl)=C(/Cl)C(=O)O, the Potency was “inactive”.
For O=[N+]([O-])c1cc(C(F)(F)F)c(Cl)c([N+](=O)[O-])c1Cl, the Potency was “inactive”.
With Oc1ccc(C(=C(Cl)Cl)c2ccc(O)cc2)cc1 the Potency was “inactive”.
With CC(=O)Nc1ccc2c(c1)Cc1ccccc1-2 the Potency was “inactive”.
In the case of CC(=O)[O-].CC(=O)[O-].O.O.[Cd+2], the Potency is reported as “inactive”.
With O=[N+]([O-])O.O=[N+]([O-])O.[Cd] the Potency was “inactive”.
For Nc1ccccc1C(=O)OC/C=C/c1ccccc1, the Potency was “inactive”.
In the case of Nc1ccc(Cc2ccc(N)c(Cl)c2)cc1Cl, the Potency is reported as “inactive”.
For CC(C)OC(=O)C(O)(c1ccc(Cl)cc1)c1ccc(Cl)cc1, the Potency was “inactive”.
With CC(=O)[O-].CC(=O)[O-].[Hg+2] the Potency was “inactive”.
With [Cd+2].[Cl-].[Cl-] the Potency was “inactive”.
With CC1(C)C(/C=C(\Cl)C(F)(F)F)C1C(=O)OC(C#N)c1cccc(Oc2ccccc2)c1 (stereo unspecified) the Potency was “inactive”.

Experiment: qHTS assay to test for compound auto fluorescence at 590 nm (red) in HEK293 cells (AID 720679)
Settings: red autofluorescence 540/590 nm; series mostly up to 91.3 µM
Procedure, shortened: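 Intensity at 540nm excitation and 590nm emission is reported as Rose Bengal sodium-equivalent autofluorescence. Measurements followed overnight exposure (37C, 5% CO2) of HEK293 cells, 2,000 per well, to 23 nL compound.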
With O=c1[nH]c2ccccc2n1CCCN1CCC(n2c(=O)[nH]c3cc(Cl)ccc32)CC1 the outcome was “inactive”.
For Fc1ccc(Oc2ccnc3cc(Cl)cc(Cl)c23)cc1, the outcome was “inactive”.
With CCCCCCCCc1ccc(O)cc1 the outcome was “inactive”.
For N#CCCC(Br)(C#N)CBr (stereo unspecified), the outcome was “inactive”.
For O=C(Nc1ccc2[nH]ccc2c1)c1cc2cc(F)ccc2n1Cc1cccc(F)c1, the outcome was “inactive”.
In the case of CC(=O)[O-].[Tl+], the outcome is reported as “inactive”.
With O=C(O)C1C2CCC(O2)C1C(=O)O (stereo unspecified) the outcome was “inactive”.
With CC(C)C1CCC(Cc2ccc(Cl)cc2)C1(O)Cn1cncn1 (stereo unspecified) the outcome was “inactive”.
With ClC1=C(Cl)[C@]2(Cl)[C@H]3[C@H]([C@H]4C=C[C@H]3C4)[C@@]1(Cl)C2(Cl)Cl the outcome was “inactive”.
With CN(C)C(=S)S the outcome was “inactive”.
For CC(C)[C@H](C(=O)OC(C#N)c1cccc(Oc2ccccc2)c1)c1ccc(OC(F)F)cc1 (stereo partly specified), the outcome was “inactive”.
With CN(C)c1ccc(N=Nc2ccccc2)cc1 the outcome was “inactive”.
For CCCCN(CCCC)C(=S)[S-].CCCCN(CCCC)C(=S)[S-].[Zn+2], the outcome was “inactive”.
With N#CC(Cl)Cl the outcome was “inactive”.
For CC1(c2ccc(Oc3ccccc3)cc2)OC(=O)N(Nc2ccccc2)C1=O (stereo unspecified), the outcome was “inactive”.
For C[C@@H]1CC[C@@]2(OC1)O[C@H]1[C@@H](O)[C@H]3[C@@H]4CC[C@H]5C[C@@H](O[C@@H]6O[C@H](CO)[C@H](O[C@@H]7O[C@H](CO)[C@@H](O)[C@H](O[C@@H]8OC[C@@H](O)[C@H](O)[C@H]8O)[C@H]7O[C@@H]7O[C@H](CO)[C@@H](O)[C@H](O[C@@H]8O[C@H](CO)[C@@H](O)[C@H](O)[C@H]8O)[C@H]7O)[C@H](O)[C@H]6O)[C@H](O)C[C@]5(C)[C@H]4CC[C@]3(C)[C@H]1[C@@H]2C, the outcome was “inactive”.
In the case of [Hg+2].[I-].[I-], the outcome is reported as “inactive”.
In the case of CCOP(=O)(NC(C)C)Oc1ccc(SC)c(C)c1 (stereo unspecified), the outcome is reported as “inactive”.
With C=CC(=O)OCCCCOC(=O)C=C the outcome was “inactive”.
For C[C@H]1CC[C@@H]2[C@@H](C)[C@H]3[C@H](C[C@H]4[C@@H]5CC=C6CC(O[C@@H]7O[C@H](CO)[C@H](O)[C@H](O[C@@H]8O[C@H](CO)[C@@H](O)[C@H](O)[C@H]8O)[C@H]7O[C@H]7O[C@@H](C)[C@H](O)[C@@H](O)[C@H]7O)CC[C@]6(C)[C@H]5CC[C@]34C)N2C1 (stereo partly specified), the outcome was “inactive”.
In the case of N#C/C=C/C#N, the outcome is reported as “inactive”.
In the case of Oc1cc(Cl)c(Cl)c(Cl)c1, the outcome is reported as “inactive”.
For CN(C)C(=S)[S-].CN(C)C(=S)[S-].[Cu+2], the fluorescence, % of fluorescent control was 0.0936% [at 18.6 µM].
In the case of O=C/C(Cl)=C(/Cl)C(=O)O, the outcome is reported as “inactive”.
With O=[N+]([O-])c1cc(C(F)(F)F)c(Cl)c([N+](=O)[O-])c1Cl the outcome was “inactive”.
With Oc1ccc(C(=C(Cl)Cl)c2ccc(O)cc2)cc1 the outcome was “inactive”.
For CN(C)S(=O)(=O)N(SC(F)(Cl)Cl)c1ccccc1, the outcome was “inactive”.
In the case of CC(=O)Nc1ccc2c(c1)Cc1ccccc1-2, the outcome is reported as “inactive”.
In the case of CC(=O)[O-].CC(=O)[O-].O.O.[Cd+2], the outcome is reported as “inactive”.
In the case of O=[N+]([O-])O.O=[N+]([O-])O.[Cd], the outcome is reported as “inactive”.
In the case of CCCCCCCCCCCCBr, the outcome is reported as “inactive”.
With Nc1ccccc1C(=O)OC/C=C/c1ccccc1 the outcome was “inactive”.
With Nc1ccc(Cc2ccc(N)c(Cl)c2)cc1Cl the outcome was “inactive”.
In the case of CCCSP(=O)(OCC)SCCC, the outcome is reported as “inactive”.
With CC(C)OC(=O)C(O)(c1ccc(Cl)cc1)c1ccc(Cl)cc1 the outcome was “inactive”.
With CC(=O)[O-].CC(=O)[O-].[Hg+2] the outcome was “inactive”.
In the case of [Cd+2].[Cl-].[Cl-], the outcome is reported as “inactive”.
With CC1(C)C(/C=C(\Cl)C(F)(F)F)C1C(=O)OC(C#N)c1cccc(Oc2ccccc2)c1 (stereo unspecified) the outcome was “inactive”.
